Source: PubChem BioAssay AID1159580 (chemical genetic matrix, 2015)
Hit rate of the full screen: of about 5,500 compounds, about 2,000 (36%) were called active. About 18% were inconclusive and are not listed. No stated cut-off is given here; in the data, active means normalized growth mostly below about 0.91 (no sharp cut-off); inconclusive means no clear call, values can overlap the other calls; inactive means mostly above about 0.92. Some of the results follow.

Test: chemical genetic growth profiling, strain panel (AID 1159580);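 further: tested at 20 µM; growth read once vehicle control cultures reached saturation at 30 °C; 1 = growth at the plate median or of vehicle wells; lower values mean less growth of the strain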
Conditions: growth OD

Measured: normalized growth

C[C@]12CCC(=O)C=C1CCC1C2C(=O)C[C@@]2(C)C1CC[C@]2(O)C(=O)CO (stereo partly drawn)
inactive: S. cerevisiae deletion strains, locus YJL187C, strain SWE1, active compounds read low 1.01 | S. cerevisiae deletion strains, locus YJR043C, strain POL32, active compounds read low 1 | S. cerevisiae deletion strains, locus YJR066W, strain TOR1, active compounds read low 0.967 | S. cerevisiae deletion strains, locus YKL009W, strain mrt4, active compounds read low 1.06 | S. cerevisiae deletion strains, locus YKL068W, active compounds read low 1.01 | S. cerevisiae deletion strains, locus YKL085W, strain MDH1 (second series), active compounds read low 0.994 | S. cerevisiae deletion strains, locus YKL085W, strain MDH1, active compounds read low 0.994 | S. cerevisiae deletion strains, locus YKL160W, strain elf1, active compounds read low 1 | S. cerevisiae deletion strains, locus YKR001C, strain vps1, active compounds read low 0.998 | S. cerevisiae deletion strains, locus YKR026C, strain gcn3, active compounds read low 0.99 | S. cerevisiae deletion strains, locus YKR091W, strain srl3, active compounds read low 0.999 | S. cerevisiae deletion strains, locus YLL001W, strain dnm1, active compounds read low 1.03 | S. cerevisiae deletion strains, locus YLL026W, active compounds read low 1 | S. cerevisiae deletion strains, locus YLL041C, strain sdh2, active compounds read low 1.01 | S. cerevisiae deletion strains, locus YLR027C, strain aat2, active compounds read low 1.01 | S. cerevisiae deletion strains, locus YLR039C, strain RIC1, active compounds read low 1.01 | S. cerevisiae deletion strains, locus YLR058C, strain SHM2, active compounds read low 0.981 | S. cerevisiae deletion strains, locus YLR102C, strain apc9, active compounds read low 0.995 | S. cerevisiae deletion strains, locus YLR113W, strain HOG1, active compounds read low 0.951 | S. cerevisiae deletion strains, locus YLR221C, strain rsa3, active compounds read low 1 | S. cerevisiae deletion strains, locus YLR258W, strain gsy2, active compounds read low 1.01 | S. cerevisiae deletion strains, locus YLR262C, strain YPT6 (second series), active compounds read low 0.995 | S. cerevisiae deletion strains, locus YLR262C, strain YPT6, active compounds read low 1.03 | S. cerevisiae deletion strains, locus YLR268W, strain sec22, active compounds read low 1.05 | S. cerevisiae deletion strains, locus YLR320W, strain mms22, active compounds read low 0.988 | S. cerevisiae deletion strains, locus YLR330W, strain CHS5, active compounds read low 1 | S. cerevisiae deletion strains, locus YLR342W, strain FKS1 (second series), active compounds read low 1.03 | S. cerevisiae deletion strains, locus YLR342W, strain FKS1, active compounds read low 0.992 | S. cerevisiae deletion strains, locus YLR357W, strain rsc2, active compounds read low 0.993 | S. cerevisiae deletion strains, locus YLR370C, strain arc18, active compounds read low 1.01 | S. cerevisiae deletion strains, locus YLR371W, strain rom2, active compounds read low 1.01 | S. cerevisiae deletion strains, locus YLR384C, strain iki3, active compounds read low 1 | S. cerevisiae deletion strains, locus YLR418C, strain cdc73, active compounds read low 1.03 | S. cerevisiae deletion strains, locus YML016C, strain PPZ1, active compounds read low 1 | S. cerevisiae deletion strains, locus YML032C, strain rad52, active compounds read low 0.957 | S. cerevisiae deletion strains, locus YML120C, strain ndi1, active compounds read low 1.02 | S. cerevisiae deletion strains, locus YML124C, strain tub3, active compounds read low 1 | S. cerevisiae deletion strains, locus YMR058W, strain fet3, active compounds read low 0.998 | S. cerevisiae deletion strains, locus YMR078C, strain ctf18, active compounds read low 1 | S. cerevisiae deletion strains, locus YMR125W, strain sto1, active compounds read low 1 | S. cerevisiae deletion strains, locus YMR129W, active compounds read low 0.989 | S. cerevisiae deletion strains, locus YMR205C, strain PFK2, active compounds read low 0.987 | S. cerevisiae deletion strains, locus YMR223W, strain ubp8, active compounds read low 0.977 | S. cerevisiae deletion strains, locus YMR231W, strain pep5, active compounds read low 1.01 | S. cerevisiae deletion strains, locus YMR263W, strain SAP30, active compounds read low 1 | S. cerevisiae deletion strains, locus YMR307W, strain GAS1, active compounds read low 1.03 | S. cerevisiae deletion strains, locus YNL067W, strain RPL9B, active compounds read low 1 | S. cerevisiae deletion strains, locus YNL071W, strain lat1, active compounds read low 1.01 | S. cerevisiae deletion strains, locus YNL183C, strain NPR1, active compounds read low 0.926 | S. cerevisiae deletion strains, locus YNL209W, strain ssb2, active compounds read low 1 | S. cerevisiae deletion strains, locus YNL233W, strain BNI4, active compounds read low 0.994 | S. cerevisiae deletion strains, locus YNL248C, strain rpa49, active compounds read low 1 | S. cerevisiae deletion strains, locus YNL250W, strain rad50, active compounds read low 0.999 | S. cerevisiae deletion strains, locus YNL271C, strain bni1, active compounds read low 1 | S. cerevisiae deletion strains, locus YNL298W, strain CLA4, active compounds read low 1.02 | S. cerevisiae deletion strains, locus YNL307C, strain MCK1, active compounds read low 1.01 | S. cerevisiae deletion strains, locus YNL322C, strain KRE1 (second series), active compounds read low 1 | S. cerevisiae deletion strains, locus YNR049C, strain mso1, active compounds read low 1.01 | S. cerevisiae deletion strains, locus YNR052C, strain pop2, active compounds read low 1 | S. cerevisiae deletion strains, locus YOL012C, strain htz1 0.71 | S. cerevisiae deletion strains, locus YOL147C, strain pex11, active compounds read low 1.01 | S. cerevisiae deletion strains, locus YOR001W, strain rrp6, active compounds read low 1.01 | S. cerevisiae deletion strains, locus YOR061W, strain CKA2, active compounds read low 1.01 | S. cerevisiae deletion strains, locus YOR069W, strain VPS5, active compounds read low 1.01 | S. cerevisiae deletion strains, locus YOR070C, strain gyp1, active compounds read low 1.01 | S. cerevisiae deletion strains, locus YOR080W, strain dia2, active compounds read low 1 | S. cerevisiae deletion strains, locus YOR083W, strain WHI5, active compounds read low 1 | S. cerevisiae deletion strains, locus YOR106W, strain vam3, active compounds read low 1.01 | S. cerevisiae deletion strains, locus YOR136W, strain idh2, active compounds read low 1.01 | S. cerevisiae deletion strains, locus YOR144C, strain elg1, active compounds read low 1 | S. cerevisiae deletion strains, locus YOR184W, strain ser1, active compounds read low 1.03 | S. cerevisiae deletion strains, locus YOR231W, strain MKK1, active compounds read low 0.985 | S. cerevisiae deletion strains, locus YOR265W, strain rbl2, active compounds read low 1.02 | S. cerevisiae deletion strains, locus YOR270C, strain vph1, active compounds read low 1.04 | S. cerevisiae deletion strains, locus YOR290C, strain snf2, active compounds read low 0.964 | S. cerevisiae deletion strains, locus YOR316C, strain cot1, active compounds read low 1 | S. cerevisiae deletion strains, locus YPL051W, strain arl3, active compounds read low 1.02 | S. cerevisiae deletion strains, locus YPL055C, strain LGE1, active compounds read low 0.992 | S. cerevisiae deletion strains, locus YPL078C, strain atp4, active compounds read low 1.01 | S. cerevisiae deletion strains, locus YPL106C, strain sse1, active compounds read low 0.96 | S. cerevisiae deletion strains, locus YPL240C, strain hsp82, active compounds read low 0.981 | S. cerevisiae deletion strains, locus YPL256C, strain CLN2, active compounds read low 0.981 | S. cerevisiae deletion strains, locus YPR119W, strain clb2, active compounds read low 1 | S. cerevisiae deletion strains, locus YPR141C, strain kar3, active compounds read low 0.994 | S. cerevisiae deletion strains, locus YPR163C, strain tif3, active compounds read low 0.996 | S. cerevisiae deletion strains, locus YPR167C, strain met16, active compounds read low 1.01 | S. cerevisiae deletion strains, strain wtn01, active compounds read low 1.05 | S. cerevisiae strains, strain wild type, active compounds read low 0.995
